Shown are actives, neighbours in structure and some others; about 28% of the full set was active somewhere.
CYP2C9 activ: CYP2C9 (human) activation; 1.4% of 96,000 active; AID 1024; activation factor at 5 µM; recombinant CYP2C9, luciferin-H conversion, luminescence; stronger effect = higher value; factor 1 = untreated enzyme, 0 = blocked;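 active = activation factor of 2 or more for CYP2C9 at a 5 µM dose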
CYP2C19 activ: activators of human cytochrome P450 2C19. P33261. recombinant CYP2C19, luciferin-H EGE luminescence; stronger effect = higher value; 0 = fully inhibited enzyme, 1 = untreated enzyme. activation factor at 5 µM. 96,000 tested, under 10 active;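 active = activation factor of at least 2 at 5 µM in the primary screen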
Pyk2 oligo antag: antagonists of human Pyk2 oligomerization. Q14289. Q293 cells, Pyk2 FERM NanoBiT luminescence; stronger effect = lower value. z-score (the deposit names both 25 µM and 10 µM). 0.83% of 99,000 active. AID 1347419;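 active = Z-score of -3 or lower, scaled per plate to the spread of control and sample wells; inactive = z-score above -3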;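 note: negative z-score means lost luminescence so less FERM oligomerization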
Target sequence (Q14289 whole entry, looked up): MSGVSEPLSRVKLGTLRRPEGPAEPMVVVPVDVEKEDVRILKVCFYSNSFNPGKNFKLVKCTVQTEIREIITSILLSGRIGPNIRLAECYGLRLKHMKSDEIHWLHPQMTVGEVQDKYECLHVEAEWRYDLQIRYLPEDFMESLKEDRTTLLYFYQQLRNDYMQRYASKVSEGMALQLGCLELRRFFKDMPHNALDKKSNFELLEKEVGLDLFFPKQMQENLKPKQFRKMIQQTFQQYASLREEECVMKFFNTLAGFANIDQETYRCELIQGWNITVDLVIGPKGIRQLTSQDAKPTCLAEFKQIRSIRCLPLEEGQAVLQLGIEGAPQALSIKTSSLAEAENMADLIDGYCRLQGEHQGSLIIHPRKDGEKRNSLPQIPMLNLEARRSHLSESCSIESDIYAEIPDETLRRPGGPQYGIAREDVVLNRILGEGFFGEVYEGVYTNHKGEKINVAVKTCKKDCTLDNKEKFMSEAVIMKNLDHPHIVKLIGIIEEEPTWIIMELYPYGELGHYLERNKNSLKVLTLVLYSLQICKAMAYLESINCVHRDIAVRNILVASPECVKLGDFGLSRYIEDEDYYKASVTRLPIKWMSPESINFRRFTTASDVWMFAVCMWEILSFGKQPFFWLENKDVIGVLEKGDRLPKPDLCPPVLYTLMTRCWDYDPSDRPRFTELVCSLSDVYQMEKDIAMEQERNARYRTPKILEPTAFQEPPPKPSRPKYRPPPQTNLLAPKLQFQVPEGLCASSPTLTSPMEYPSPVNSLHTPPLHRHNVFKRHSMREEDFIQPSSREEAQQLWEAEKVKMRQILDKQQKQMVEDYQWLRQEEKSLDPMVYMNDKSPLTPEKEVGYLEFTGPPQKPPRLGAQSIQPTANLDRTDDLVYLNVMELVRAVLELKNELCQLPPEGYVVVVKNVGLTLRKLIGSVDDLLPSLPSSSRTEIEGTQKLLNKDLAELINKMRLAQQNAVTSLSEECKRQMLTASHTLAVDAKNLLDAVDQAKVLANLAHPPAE
CYP2C19 inh: human CYP2C19 inhibition | 21% of 96,000 active | inhibition, % at 5 µM | CYP2C19 Supersomes, luciferin-H EGE luminescence, 30 min;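 active = CYP2C19 inhibition above a set limit at 5 µM in the primary screen, cut at about 50% in these data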
CYP2C9 inh: blocks human cytochrome P450 2C9; P11712; CYP2C9 Supersomes, luciferin-H conversion, luminescence; inhibition, % at 5 µM; 20% of 96,000 active; AID 777;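 active = blocking of liver enzyme CYP2C9 beyond about 50% at 5 µM, limit read from the data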
Each line names hits and unclear results; the compound was inactive in the other large screens.

CNc1nc(C)cc(C)c1S(=O)(=O)c1ccc(C)cc1	CYP2C9 activ 3.6, CYP2C19 inh 82
N=c1c[n+](-c2ccc(Cl)cc2)[n-]o1	none
N#CC1=C(N)Nc2ncnn2C1c1ccc(F)cc1 (stereo not drawn)	none (no result: CYP2C9 activ, CYP2C19 activ, CYP2C19 inh, CYP2C9 inh)
COc1cc(C(=O)NCCC(=O)NCCN2CCCCCC2)cc(OC)c1OC	none
COc1ccc(CCn2nnnc2C(C(C)C)N2CCN(c3ncccn3)CC2)cc1OC (stereo not drawn)	CYP2C9 inh 72
COc1cc(CNC(C)(C)CO)ccc1OCC(=O)Nc1ccc(Br)cc1	none
CS(=O)(=O)N(CC(=O)N1CCN(c2ccccc2)CC1)Cc1ccc(Cl)cc1	none
O=C1Cc2ccccc2C(=O)N1Cc1ccccc1	CYP2C19 inh 84.6
CCN(CC)C(=O)COc1ccc(-c2ccccc2)cc1	none
Cc1c(C(=O)N2CCC(C)CC2)sc2ncnc(N3CCN(c4ccccc4)CC3)c12	CYP2C19 inh 65.9, CYP2C9 inh 94.8
CN1CCC(N(C)C(=O)c2ccccc2Nc2ccc(SC(F)F)cc2)CC1	none
Cc1ccc(C(C(=O)NC2CCCCC2)N2CCN(C(=O)c3ccco3)CC2)cc1 (stereo not drawn)	none
CCS(=O)(=O)c1ccc2c(c1)N(S(C)(=O)=O)CC(C(=O)NCCOC)O2 (stereo not drawn)	none
COc1ccc(C2CC(c3cccc(Cl)c3)n3nc(N)nc3N2)cc1 (stereo not drawn)	none (no result: Pyk2 oligo antag)
CCCc1nc(S(=O)(=O)Cc2ccc(Cl)cc2Cl)n[nH]1	CYP2C19 inh 73
O=C(NCc1cccs1)Nc1ccc(Cl)cc1	none (no result: CYP2C9 activ, CYP2C19 activ, CYP2C19 inh, CYP2C9 inh)
Cc1[nH]c2ccccc2c1SCC(=O)N1CCOCC1	CYP2C19 inh 93 (no result: Pyk2 oligo antag)
CC(C)(C)c1nc(CN2CCCCC2)cc(CN2CCCCC2)c1O	none
O=S1(=O)CC(O)C(N2CCC(c3ccccc3)CC2)C1 (stereo not drawn)	none
CCOC(=O)C1=C(N)OC2=C(C(=O)CC(C)(C)C2)C1c1cccs1 (stereo not drawn)	none (no result: CYP2C9 activ, CYP2C19 activ, CYP2C19 inh, CYP2C9 inh)
CC(C)Oc1ccc(CNC2CCOC(C)(C)C2)cc1 (stereo not drawn)	none
O=C(CCn1c(=O)[nH]c2ccsc2c1=O)NCCc1ccc(Cl)cc1	CYP2C19 inh 70.0
O=C(/C=C/c1ccccc1)NC(NC(=S)Nc1cc(Cl)ccc1Cl)C(Cl)(Cl)Cl (stereo not drawn)	CYP2C9 inh 87
N#CC1=C(N)N(c2ccccc2)C2=C(C(=O)CCC2)C1c1cccs1 (stereo not drawn)	none
Cc1nc2cc(-c3cccc(F)c3)nn2c(C)c1CCC(=O)NC(C)CCc1ccco1 (stereo not drawn)	CYP2C19 inh 91, CYP2C9 inh 91 (no result: Pyk2 oligo antag)
Cc1cc(C)cc(NC(=O)N2CCCC2C(=O)Nc2ccc(-n3cnnn3)c(C)c2)c1 (stereo not drawn)	CYP2C19 inh 96.5
CO[C@@H]1O[C@@H]2COC(c3ccccc3)O[C@@H]2[C@@H](OC)[C@@H]1O (stereo partly drawn)	none (no result: CYP2C9 activ, CYP2C19 activ, CYP2C19 inh, CYP2C9 inh)
CCOc1ccc(C)cc1S(=O)(=O)n1ccnc1	CYP2C9 inh 61
O=C(c1ccco1)n1nc(NCc2ccccc2)nc1NCc1ccccc1	none
COc1ccc(C2(C(F)(F)F)NC(=O)N(C)C(=O)N2C)cc1 (stereo not drawn)	none
CCC(C)NS(=O)(=O)c1ccc(S(=O)(=O)N(CC(=O)Nc2ccccc2)CC2CCCO2)cc1 (stereo not drawn)	CYP2C9 inh 92.2
Nc1cc(=O)[nH]c(SCc2nnc(-c3ccccc3)o2)n1	none
O=C1NC(=O)/C(=C\c2ccccc2Oc2ccc(F)c(F)c2)S1	CYP2C9 inh 84.6
O=c1[nH]c2cnccc2n1-c1ccccc1	none
CSCC[C@@H](Nc1nc(-c2ccccc2)nc2c1oc1ccccc12)C(=O)O	CYP2C9 inh 64.0
COc1ccc(F)cc1S(=O)(=O)n1cc(C)nc1-c1ccccc1	none
CC1(C)NC(=O)N(CN2C(=O)NC(C)(C)C2=O)C1=O	none
COc1ccc(F)cc1S(=O)(=O)N1CCCN(S(=O)(=O)c2cc(F)ccc2OC)CC1	CYP2C19 inh 99.4
O=S(=O)(c1ccc2ccccc2c1)N1CCCOC1	CYP2C9 activ 3.5
Cc1cc(Br)cc2c(C(=O)Nc3c(C)n(C)n(-c4ccccc4)c3=O)cc(-c3cccs3)nc12	CYP2C9 inh 76.4
CC(C)(C)c1nc(CN2CCOCC2)ccc1O	CYP2C19 inh 59.9
Cc1cccc(CSc2cccc3cccnc23)c1	none
Cc1cc(C)n2nc(SCC(=O)c3ccccc3)nc2n1	CYP2C19 inh 59
Cc1cccc(NC(NC(=O)c2cccnc2)C(Cl)(Cl)Cl)c1 (stereo not drawn)	CYP2C9 inh 83
CCCNC(=O)NCCc1c(C)[nH]c2ccccc12	CYP2C9 activ 2.5 (no result: Pyk2 oligo antag)
CCOc1nc(CC)nc(NC(=O)NS(=O)(=O)c2ccccc2Cl)n1	none
CC1CN(c2ccccc2)C(=O)CS1 (stereo not drawn)	none
CCOc1ccc(N(CC(=O)NCc2ccc(F)cc2)S(=O)(=O)c2c(C)noc2C)cc1	none (no result: Pyk2 oligo antag)
CC1(C)NC(=O)N(CCCOc2ccc3c(c2)CCC3)C1=O	CYP2C19 inh 90.1
CCOC(=O)c1c(NC(=O)Cc2cccs2)sc(C(=O)NC2CCCCC2)c1C	CYP2C9 inh 71.0
Clc1ccc(-c2nn3c(-c4ccccc4)nnc3s2)cc1	CYP2C19 inh 80.9
CC(SCc1ccccc1)C(=O)NN=C1CCN(C)CC1 (stereo not drawn)	none
COc1ccc(NC(=O)COC(=O)CNC(=O)c2cc(OC)c(OC)c(OC)c2)cc1	none (no result: CYP2C9 activ, CYP2C19 activ, CYP2C19 inh, CYP2C9 inh)
CCOc1ccc(S(=O)(=O)Nc2ccc(S(=O)(=O)N3CCCC3)cc2)cc1	CYP2C19 inh 85, CYP2C9 inh 94
CCCCOC(=O)CSC1=C(C#N)C(c2ccc3c(c2)OCO3)CC(=O)N1 (stereo not drawn)	CYP2C9 inh 57
Cn1c(=O)c2c(ncn2CC(=O)N2CCc3ccccc3C2)n(C)c1=O	none
Cn1c(NCc2c[nH]c3ccccc23)nc2ccccc21	CYP2C19 inh 69.4
CCN(CC)S(=O)(=O)c1cc(C(=O)Nc2ccc(Cl)cn2)ccc1C	CYP2C19 inh 80.6, CYP2C9 inh 79.9
Cc1nc(NS(=O)(=O)c2cccs2)c2c3c(sc2n1)CCC3	none
O=C1C2CC=C(Cl)CC2C(=O)N1CCN1CCOCC1 (stereo not drawn)	none
COc1ccc(CC(=O)NC2CC(C)(C)NC(C)(C)C2)cc1	none (no result: CYP2C9 activ, CYP2C19 activ, CYP2C19 inh, CYP2C9 inh)
O=C(COc1ccc(Cl)cc1)NCCSCc1cccc(Cl)c1	none
CCC(CO)Nc1ncnc2c1cnn2-c1ccc(Cl)cc1 (stereo not drawn)	CYP2C9 inh 65.2 (no result: Pyk2 oligo antag)
COc1ccc(-c2[nH]c(-c3ccc(F)cc3)nc2SCC(=O)NCc2ccco2)cc1OC	CYP2C19 inh 51 (no result: Pyk2 oligo antag)
CCCC(c1nnnn1CC1CCCO1)N1CCN(c2cc(Cl)ccc2C)CC1 (stereo not drawn)	CYP2C19 inh 95.5, CYP2C9 inh 88.7
Cc1ccccc1-n1nnnc1SCC(N)=O	none

Screens as filed in PubChem BioAssay.
